The text below walks through data of ChEMBL document CHEMBL3988442, “University of Dundee, Small-Polar-MMV Screening Library” (2021).

For some of these results: Potency and affinity values are given separately.

Common to all, as to set-up: scale not given: direction of the effect not stated beside the values
The target in test [1] is Protein translocase subunit SecA (Escherichia coli (strain K12)) (UniProt P10408). The experiment in a line: Assay to Identify E. coli SecA ATPase Inhibitors. Type of test: functional. The settings on record: 30 µM.
Sequence of Protein translocase subunit SecA (Escherichia coli (strain K12)) (P10408 whole entry): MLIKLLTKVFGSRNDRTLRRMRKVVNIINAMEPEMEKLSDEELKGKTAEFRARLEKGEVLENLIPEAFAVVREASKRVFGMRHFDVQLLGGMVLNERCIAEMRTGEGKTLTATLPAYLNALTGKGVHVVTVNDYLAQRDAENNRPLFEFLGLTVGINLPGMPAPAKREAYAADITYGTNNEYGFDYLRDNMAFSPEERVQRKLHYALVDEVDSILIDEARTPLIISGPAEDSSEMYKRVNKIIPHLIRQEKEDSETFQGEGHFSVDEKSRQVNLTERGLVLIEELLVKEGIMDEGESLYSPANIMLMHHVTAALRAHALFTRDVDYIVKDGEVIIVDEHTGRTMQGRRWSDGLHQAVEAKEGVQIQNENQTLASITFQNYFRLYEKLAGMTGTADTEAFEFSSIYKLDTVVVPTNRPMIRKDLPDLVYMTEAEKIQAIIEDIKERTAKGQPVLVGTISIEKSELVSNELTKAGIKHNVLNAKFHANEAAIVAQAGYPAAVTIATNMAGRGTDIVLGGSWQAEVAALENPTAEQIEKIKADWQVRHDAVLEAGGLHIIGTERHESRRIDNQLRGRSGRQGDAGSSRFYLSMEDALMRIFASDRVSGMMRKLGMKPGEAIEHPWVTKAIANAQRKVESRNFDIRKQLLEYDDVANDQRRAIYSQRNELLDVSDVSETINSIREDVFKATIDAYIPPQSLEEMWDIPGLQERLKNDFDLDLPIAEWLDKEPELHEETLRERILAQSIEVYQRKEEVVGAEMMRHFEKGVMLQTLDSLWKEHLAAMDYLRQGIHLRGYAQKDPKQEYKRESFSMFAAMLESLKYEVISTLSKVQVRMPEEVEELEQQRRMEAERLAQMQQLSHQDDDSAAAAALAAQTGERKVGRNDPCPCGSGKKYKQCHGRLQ
In test [2] the target is T1, Ubiquitin-activating enzyme e1, putative (Leishmania donovani (strain BPK282A1)) (UniProt E9BSI1).
T1 sequence (whole entry): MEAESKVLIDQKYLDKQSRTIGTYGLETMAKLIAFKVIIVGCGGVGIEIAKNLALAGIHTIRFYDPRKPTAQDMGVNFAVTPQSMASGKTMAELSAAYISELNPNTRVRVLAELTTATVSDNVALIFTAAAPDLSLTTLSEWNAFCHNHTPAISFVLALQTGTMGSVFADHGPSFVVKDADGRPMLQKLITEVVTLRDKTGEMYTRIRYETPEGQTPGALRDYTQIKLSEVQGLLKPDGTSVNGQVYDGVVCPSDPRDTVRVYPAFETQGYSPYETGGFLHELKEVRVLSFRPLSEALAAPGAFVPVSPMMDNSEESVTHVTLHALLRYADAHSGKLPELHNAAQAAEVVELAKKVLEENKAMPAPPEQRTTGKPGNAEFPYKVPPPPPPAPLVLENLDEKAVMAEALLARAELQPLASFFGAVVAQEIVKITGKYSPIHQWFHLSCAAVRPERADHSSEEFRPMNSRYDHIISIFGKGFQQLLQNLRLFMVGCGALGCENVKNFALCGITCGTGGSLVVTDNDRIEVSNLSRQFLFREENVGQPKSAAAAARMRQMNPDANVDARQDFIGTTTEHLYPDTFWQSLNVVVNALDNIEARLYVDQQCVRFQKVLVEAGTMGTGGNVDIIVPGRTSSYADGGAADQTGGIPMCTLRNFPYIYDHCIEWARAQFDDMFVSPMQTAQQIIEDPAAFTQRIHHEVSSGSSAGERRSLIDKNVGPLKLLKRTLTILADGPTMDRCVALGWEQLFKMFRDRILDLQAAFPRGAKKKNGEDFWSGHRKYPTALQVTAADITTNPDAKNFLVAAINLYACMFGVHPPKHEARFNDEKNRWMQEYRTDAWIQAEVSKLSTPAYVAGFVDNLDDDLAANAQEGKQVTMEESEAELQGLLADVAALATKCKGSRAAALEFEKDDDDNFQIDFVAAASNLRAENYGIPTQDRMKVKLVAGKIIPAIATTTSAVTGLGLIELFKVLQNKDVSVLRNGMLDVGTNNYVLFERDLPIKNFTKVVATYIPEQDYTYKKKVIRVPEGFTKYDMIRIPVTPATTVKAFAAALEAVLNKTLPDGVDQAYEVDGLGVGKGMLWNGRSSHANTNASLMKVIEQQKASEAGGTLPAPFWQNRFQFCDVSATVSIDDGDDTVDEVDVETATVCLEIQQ
Briefly: Leishmania donovani Ubiquitin Activating Enzyme (LdE1). Type of test: functional. The settings on record: 30 µM.

The target in test [3] is AMP-activated protein kinase, AMPK (Homo sapiens) (UniProt P54646+O43741+P54619+Q9UGJ0+Q9Y478+Q13131+Q9UGI9). Briefly: AMP-dependent Kinase enzyme assay. An in vitro enzyme assay that detects ADP turnover that is directly proportional to AMPK activity. This uses naive AMPK that is activated during the assay with MK-8722. The test is classed as functional. The settings on record: 30 µM.

Test [4] concerns the target Sialic acid-binding Ig-like lectin 9 (Homo sapiens) (UniProt Q9Y336). Briefly: Hs-Siglec9 ALPHAscreen SOP 20170721. The settings on record: 10 µM. (Alpha assays give light when donor and acceptor beads are brought close together.)
Test [5] relates to Trypanosoma cruzi. Briefly: Trypanosoma cruzi phosphomannomutase and mannose-1-phosphate guanylyltransferase assay. The test is classed as functional. Conditions: 10 µM.
Test [6] has as its target T2, Arginase-2, mitochondrial (Homo sapiens) (UniProt P78540).
T2 sequence (whole entry): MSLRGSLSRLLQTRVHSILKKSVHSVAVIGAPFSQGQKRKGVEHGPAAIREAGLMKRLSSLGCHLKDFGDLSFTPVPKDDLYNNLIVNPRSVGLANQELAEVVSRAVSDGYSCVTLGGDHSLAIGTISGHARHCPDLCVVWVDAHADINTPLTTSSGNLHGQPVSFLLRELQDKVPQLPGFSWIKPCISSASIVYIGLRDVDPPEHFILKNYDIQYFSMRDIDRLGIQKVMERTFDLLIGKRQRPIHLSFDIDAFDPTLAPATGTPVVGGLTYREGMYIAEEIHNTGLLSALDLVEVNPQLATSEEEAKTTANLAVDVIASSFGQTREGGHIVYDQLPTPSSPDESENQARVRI
The experiment in a line: in vitro enzyme assay to detect the production of urea directly proportional to the activity of Arginase II. Also: in the data most compounds retested in dose-response had high values. The settings on record: 33.3 µM. The test is classed as functional.

For test [7], the target named is T3, Proteasome subunit beta (Trypanosoma cruzi) (UniProt O96673).
T3 sequence (whole entry): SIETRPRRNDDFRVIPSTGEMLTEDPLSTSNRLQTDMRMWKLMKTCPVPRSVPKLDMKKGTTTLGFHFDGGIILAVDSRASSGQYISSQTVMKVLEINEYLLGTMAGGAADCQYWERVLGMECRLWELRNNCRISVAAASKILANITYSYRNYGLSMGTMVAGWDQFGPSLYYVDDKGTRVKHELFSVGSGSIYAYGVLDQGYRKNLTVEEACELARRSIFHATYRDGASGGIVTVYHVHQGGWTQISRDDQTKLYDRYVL
The experiment in a line: Trypanosoma cruzi proteasome chymotrypsin-like activity (TcProtChymo) assay. Also: in the data most compounds retested in dose-response had high values. Type of test: functional. Conditions: 9.37 µM.

Test [8] is filed under the species Homo sapiens. Briefly: To identify inhibition of the IFN signalling (Jak-Stat) pathway via expression of an eGFP reporter gene under the control of an IFN-stimulated response element (ISRE) containing MxA promoter. The settings on record: 30 µM. The test is classed as functional. Background: A reporter such as luciferase makes a cellular process visible.
Test [9] addresses T4, Tyrosyl-tRNA synthetase, putative (Trypanosoma cruzi (strain CL Brener)) (UniProt Q4DSP6).
T4 sequence (whole entry): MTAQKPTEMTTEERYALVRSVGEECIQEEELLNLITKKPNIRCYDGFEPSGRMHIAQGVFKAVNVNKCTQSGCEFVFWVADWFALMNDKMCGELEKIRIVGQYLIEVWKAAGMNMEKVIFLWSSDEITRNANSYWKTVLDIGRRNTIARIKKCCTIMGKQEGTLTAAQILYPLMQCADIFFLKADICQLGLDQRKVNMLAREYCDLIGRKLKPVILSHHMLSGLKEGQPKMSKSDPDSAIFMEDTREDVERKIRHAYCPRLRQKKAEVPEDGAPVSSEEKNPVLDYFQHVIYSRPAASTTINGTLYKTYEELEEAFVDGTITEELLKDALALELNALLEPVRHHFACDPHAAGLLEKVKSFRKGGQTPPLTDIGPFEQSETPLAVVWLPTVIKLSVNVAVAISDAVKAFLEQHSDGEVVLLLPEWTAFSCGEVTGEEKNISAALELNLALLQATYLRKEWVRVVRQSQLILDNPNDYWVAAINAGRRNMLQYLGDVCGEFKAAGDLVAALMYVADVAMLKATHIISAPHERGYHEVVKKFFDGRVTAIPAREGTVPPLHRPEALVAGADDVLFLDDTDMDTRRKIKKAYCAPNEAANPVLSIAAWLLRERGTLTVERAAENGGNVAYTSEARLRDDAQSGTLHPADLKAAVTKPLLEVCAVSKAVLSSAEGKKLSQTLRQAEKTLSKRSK
Briefly: Trypanosoma cruzi tyrosyl tRNA synthetase (TcYRS) _High Tyrosine SOP. Also: in the data most compounds retested in dose-response had high values. The test is classed as functional. Conditions: 30 µM.

The target in test [10] is T4, Tyrosyl-tRNA synthetase, putative (Trypanosoma cruzi (strain CL Brener)). Briefly: Trypanosoma cruzi tyrosyl tRNA synthetase (TcYRS) SOP. The test is classed as functional. Conditions: 30 µM.
The target in test [11] is Chromo domain-containing protein 1 (Saccharomyces cerevisiae (strain ATCC 204508 / S288c) (Baker's yeast)) (UniProt P32657). The experiment in a line: ScCHD-1 Enzyme Inhibition Assay. Also: in the data most compounds retested in dose-response had high values. Type of test: functional. The settings on record: 30 µM.
Sequence of Chromo domain-containing protein 1 (Saccharomyces cerevisiae (strain ATCC 204508 / S288c) (Baker's yeast)) (P32657 whole entry, the tested form may be a part): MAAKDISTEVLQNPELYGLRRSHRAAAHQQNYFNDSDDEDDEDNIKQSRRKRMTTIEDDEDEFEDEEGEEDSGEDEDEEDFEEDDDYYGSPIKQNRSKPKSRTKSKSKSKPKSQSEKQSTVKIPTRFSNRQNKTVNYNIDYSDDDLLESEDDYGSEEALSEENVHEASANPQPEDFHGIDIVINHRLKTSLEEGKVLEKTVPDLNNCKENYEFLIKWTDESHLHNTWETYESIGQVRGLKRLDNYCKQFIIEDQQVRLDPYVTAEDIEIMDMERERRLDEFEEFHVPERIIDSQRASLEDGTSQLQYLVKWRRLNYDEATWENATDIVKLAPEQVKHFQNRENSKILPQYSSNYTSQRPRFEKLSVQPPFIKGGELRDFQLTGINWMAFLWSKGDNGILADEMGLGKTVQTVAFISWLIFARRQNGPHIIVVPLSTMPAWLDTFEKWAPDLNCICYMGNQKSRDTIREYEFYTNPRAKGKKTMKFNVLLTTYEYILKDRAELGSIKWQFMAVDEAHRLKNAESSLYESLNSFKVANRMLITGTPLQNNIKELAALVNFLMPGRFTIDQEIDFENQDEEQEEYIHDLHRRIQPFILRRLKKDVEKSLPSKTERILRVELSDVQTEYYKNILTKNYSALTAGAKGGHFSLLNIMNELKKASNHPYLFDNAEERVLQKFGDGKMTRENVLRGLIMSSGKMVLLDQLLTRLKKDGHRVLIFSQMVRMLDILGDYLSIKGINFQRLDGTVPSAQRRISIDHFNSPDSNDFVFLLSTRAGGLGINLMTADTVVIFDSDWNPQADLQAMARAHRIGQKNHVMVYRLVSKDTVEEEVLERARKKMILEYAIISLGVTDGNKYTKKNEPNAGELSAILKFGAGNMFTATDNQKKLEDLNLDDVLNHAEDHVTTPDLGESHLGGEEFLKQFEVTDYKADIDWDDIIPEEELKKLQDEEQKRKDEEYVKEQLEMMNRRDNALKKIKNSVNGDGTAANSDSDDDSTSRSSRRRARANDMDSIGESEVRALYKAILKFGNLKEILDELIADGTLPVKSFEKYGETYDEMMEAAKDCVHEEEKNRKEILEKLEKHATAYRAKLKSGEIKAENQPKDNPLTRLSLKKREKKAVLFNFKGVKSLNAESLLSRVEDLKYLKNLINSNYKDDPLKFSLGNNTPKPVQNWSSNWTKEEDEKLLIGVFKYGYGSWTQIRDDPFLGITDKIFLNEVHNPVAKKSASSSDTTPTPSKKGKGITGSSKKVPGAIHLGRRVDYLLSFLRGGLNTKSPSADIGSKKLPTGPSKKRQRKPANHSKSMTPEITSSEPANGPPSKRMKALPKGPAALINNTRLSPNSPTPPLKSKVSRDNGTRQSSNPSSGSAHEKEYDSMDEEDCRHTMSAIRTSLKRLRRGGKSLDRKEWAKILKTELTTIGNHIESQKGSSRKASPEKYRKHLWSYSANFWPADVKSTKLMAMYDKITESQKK

Sequence of Sialic acid-binding Ig-like lectin 9 (Homo sapiens) (Q9Y336 whole entry): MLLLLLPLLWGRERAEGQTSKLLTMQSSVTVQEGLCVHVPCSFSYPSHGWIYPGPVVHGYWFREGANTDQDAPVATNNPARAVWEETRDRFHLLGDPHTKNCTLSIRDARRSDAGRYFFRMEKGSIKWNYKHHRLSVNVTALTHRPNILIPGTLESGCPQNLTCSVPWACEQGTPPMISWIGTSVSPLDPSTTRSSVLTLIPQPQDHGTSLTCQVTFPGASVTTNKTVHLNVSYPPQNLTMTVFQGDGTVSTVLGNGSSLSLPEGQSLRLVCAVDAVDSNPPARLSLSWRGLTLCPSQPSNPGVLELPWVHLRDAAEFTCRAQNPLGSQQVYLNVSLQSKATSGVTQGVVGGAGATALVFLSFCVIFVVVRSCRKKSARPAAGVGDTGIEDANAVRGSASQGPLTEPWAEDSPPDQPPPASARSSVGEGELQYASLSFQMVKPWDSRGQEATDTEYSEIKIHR

As for `Cc1ccc(C(=O)N2CCCC(C(=O)N3CCCCC3)C2)c(O)c1` (stereo unspecified), the Percent Effect in test [1] was -7.91%; in test [2], 10.8%; in test [3] it was -4.33%; in [4] it was -0.223%; in [5], -5.19%; in test [6], -1.2%. Also, the Percent Effect in test [7] was -2.7%; in test [8], 12.5%; in test [9], 2.46%; in test [10], 1.24%; in test [11], -4.49%.

With `CCc1nc2n(n1)CC(NCC(=O)Nc1cc(C)on1)CC2` (stereo unspecified), the Percent Effect in test [1] was -7.96%; in [2], 5.06%; in [3] it was -1.49%; in test [4], 2.07%; in test [5] it was -7.27%; in test [6] it was 0.38%. In addition, the Percent Effect in test [7] is 17.1%; in [8], 22.4%; in [9] it was -3.45%; in test [10] it was -8.86%; in [11], -4.18%.

With `CSc1cccc(CN(C)C(=O)C2CC(=O)N(CCN(C)C)C2)c1` (stereo unspecified), the Percent Effect in test [1] was 0.893%; in test [2] it was 10.7%; in test [3], -12.1%; in test [4], 4.56%; in test [5] it was 4.38%; in test [6], 18.2%. Further, the Percent Effect in test [7] is 18.1%; in [8], 29.9%; in test [9] it was 8.2%; in test [10], 16.1%; in test [11] it was -0.611%.

For the compound `Cc1c(C(=O)NC(C)C(C)C)nnn1-c1cccc2c1CCN(C)C2` (stereo unspecified), the Percent Effect is -4.44% in [1]; 10.5% in test [2]; -6.99% in test [3]; 3.62% in [4]; 1.85% in test [5]; -17.8% in test [6]. For the same compound, the Percent Effect in test [7] was 7.19%; in test [8] it was 3.15%; in [9], 3.19%; in [10] it was 0%; in [11], -11.2%.

On to `Cc1cc(CN2CCN(C(=O)NCc3ccc(C)s3)CC2)no1`, for which the Percent Effect is -0.722% in [1]; 17.7% in test [2]; -2.9% in test [3]; 3.54% in test [4]; -4.82% in test [5]; 10.3% in [6]. Further, the Percent Effect in test [7] is 3.85%; in [8], 15.8%; in test [9], 2.46%; in [10] it was 21.5%; in test [11], -5.4%.

For the compound `CC(C)N1CCc2c(C#N)c(NCc3ccco3)n3cnnc3c2C1`, the Percent Effect was -3.81% in [1]; 7.89% in [2]; 6.37% in [3]; -3.12% in test [4]; -3.8% in test [5]; 3.55% in [6]. Also, the Percent Effect in [7] is 15.4%; in test [8] it was -16.1%; in test [9] it was 1.06%; in test [10], 7.79%; in test [11], -9.63%.

In the case of `CS(=O)(=O)N1CCOCC2(CN(Cc3ccsc3)CCO2)C1` (stereo unspecified), the Percent Effect in [1] was -4.51%; in test [2], 5.48%; in test [3], -1.43%; in test [4] it was 5.15%; in test [5], 7.14%; in test [6], -4.39%. The Percent Effect in [7] is 8.82%; in test [8], 10.5%; in test [9] it was 5.21%; in test [10], 6.17%; in test [11], -0.73%.

As for `O=C(Nc1nncs1)NC1CCc2ccccc21` (stereo unspecified), the Percent Effect in test [1] was 0.119%; in test [2] it was 5.48%; in test [3], 1.57%; in test [4] it was 3.21%; in test [5] it was -6.94%; in test [6], -3.19%. The Percent Effect in test [7] was 8.13%; in test [8] it was 40.4%; in test [9], 6.25%; in [10] it was 16.1%; in test [11], -1.82%.

For the compound `COCCN1C[C@H]2CC[C@@]3(N=C(C)N(CC4CC4)C3=O)[C@H]2C1`, the Percent Effect in [1] was -4.99%; in test [2], 5.41%; in test [3], 1.81%; in test [4], -4.12%; in [5], -0.391%; in [6], -0.417%. Moreover, the Percent Effect in test [7] was 8.71%; in test [8] it was 7.83%; in test [9], 6.93%; in [10], 8.54%; in test [11], 1.06%.

As to `Cc1noc([C@H]2CC[C@@H]3[C@@H](CCN3S(C)(=O)=O)O2)n1`, the Percent Effect in [1] is -6.38%; in test [2] it was 2.7%; in [3] it was 1.84%; in test [4], -1.29%; in test [5], 0.977%; in [6] it was 3.75%. Also, the Percent Effect was 6.17% in test [7]; -5.62% in [8]; 7.92% in test [9]; 11% in [10]; -2.42% in test [11].

As for `Cn1c(NCC(O)c2ccc(F)cc2F)c(C#N)c(=O)n(C)c1=O` (stereo unspecified), the Percent Effect in test [1] was -4.86%; in [2] it was 17.7%; in test [3] it was -12.9%; in test [4] it was -5.84%; in test [5], 1.6%; in [6], 6.46%. The Percent Effect in test [7] was 4.01%; in test [8] it was -3.56%; in [9] it was 5.42%; in test [10] it was 13.9%; in test [11], -7.19%.
